Measurements published in PubChem BioAssay AID1159580 (chemical genetic matrix, 2015).
The whole screen tested about 5,500 compounds, of which about 2,000 (36%) were called active. Another 18% or so got no clear call; they are omitted. Rule as the data show it: active = normalized growth mostly below about 0.91 (no sharp cut-off); inconclusive = no clear call, values can overlap the other calls; inactive = mostly above about 0.92. The list shows a part of the results.

Assay: chemical genetic growth profiling, strain panel (AID 1159580);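 also: tested at 20 µM; growth read once vehicle control cultures reached saturation at 30 °C; 1 = growth at the plate median or of vehicle wells; lower values mean less growth of the strain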
Conditions: growth OD

Measured: normalized growth

CCCCN(CC)c1c([N+](=O)[O-])cc(C(F)(F)F)cc1[N+](=O)[O-]
inactive: S. cerevisiae deletion strains, locus YJR075W, strain HOC1, hits give low values 1 | S. cerevisiae deletion strains, locus YKL009W, strain mrt4, hits give low values 1.04 | S. cerevisiae deletion strains, locus YKL068W, hits give low values 1.01 | S. cerevisiae deletion strains, locus YKL085W, strain MDH1 (second series), hits give low values 1.01 | S. cerevisiae deletion strains, locus YKL085W, strain MDH1, hits give low values 1.01 | S. cerevisiae deletion strains, locus YKL160W, strain elf1, hits give low values 1.02 | S. cerevisiae deletion strains, locus YKL190W, strain CNB1, hits give low values 1.02 | S. cerevisiae deletion strains, locus YKR001C, strain vps1, hits give low values 1.04 | S. cerevisiae deletion strains, locus YKR026C, strain gcn3, hits give low values 1.02 | S. cerevisiae deletion strains, locus YKR091W, strain srl3, hits give low values 1.01 | S. cerevisiae deletion strains, locus YLL001W, strain dnm1, hits give low values 1.01 | S. cerevisiae deletion strains, locus YLL026W, hits give low values 1 | S. cerevisiae deletion strains, locus YLL041C, strain sdh2, hits give low values 1.01 | S. cerevisiae deletion strains, locus YLR027C, strain aat2, hits give low values 0.996 | S. cerevisiae deletion strains, locus YLR039C, strain RIC1, hits give low values 1.02 | S. cerevisiae deletion strains, locus YLR058C, strain SHM2, hits give low values 1.01 | S. cerevisiae deletion strains, locus YLR102C, strain apc9, hits give low values 1.01 | S. cerevisiae deletion strains, locus YLR113W, strain HOG1, hits give low values 0.973 | S. cerevisiae deletion strains, locus YLR221C, strain rsa3, hits give low values 1 | S. cerevisiae deletion strains, locus YLR258W, strain gsy2, hits give low values 1.01 | S. cerevisiae deletion strains, locus YLR262C, strain YPT6 (second series), hits give low values 0.995 | S. cerevisiae deletion strains, locus YLR262C, strain YPT6, hits give low values 1.02 | S. cerevisiae deletion strains, locus YLR268W, strain sec22, hits give low values 1.02 | S. cerevisiae deletion strains, locus YLR320W, strain mms22, hits give low values 1.02 | S. cerevisiae deletion strains, locus YLR330W, strain CHS5, hits give low values 1.01 | S. cerevisiae deletion strains, locus YLR342W, strain FKS1 (second series), hits give low values 1.08 | S. cerevisiae deletion strains, locus YLR342W, strain FKS1, hits give low values 1 | S. cerevisiae deletion strains, locus YLR357W, strain rsc2, hits give low values 1.03 | S. cerevisiae deletion strains, locus YLR370C, strain arc18, hits give low values 1.01 | S. cerevisiae deletion strains, locus YLR371W, strain rom2, hits give low values 1.01 | S. cerevisiae deletion strains, locus YLR384C, strain iki3, hits give low values 1 | S. cerevisiae deletion strains, locus YLR418C, strain cdc73, hits give low values 1 | S. cerevisiae deletion strains, locus YML016C, strain PPZ1, hits give low values 1.01 | S. cerevisiae deletion strains, locus YML032C, strain rad52, hits give low values 1.02 | S. cerevisiae deletion strains, locus YML120C, strain ndi1, hits give low values 1.03 | S. cerevisiae deletion strains, locus YML124C, strain tub3, hits give low values 1.01 | S. cerevisiae deletion strains, locus YMR058W, strain fet3, hits give low values 1.02 | S. cerevisiae deletion strains, locus YMR078C, strain ctf18, hits give low values 1.01 | S. cerevisiae deletion strains, locus YMR125W, strain sto1, hits give low values 1.01 | S. cerevisiae deletion strains, locus YMR129W, hits give low values 1.02 | S. cerevisiae deletion strains, locus YMR205C, strain PFK2, hits give low values 1 | S. cerevisiae deletion strains, locus YMR223W, strain ubp8, hits give low values 1.02 | S. cerevisiae deletion strains, locus YMR231W, strain pep5, hits give low values 0.997 | S. cerevisiae deletion strains, locus YMR263W, strain SAP30, hits give low values 1.02 | S. cerevisiae deletion strains, locus YMR307W, strain GAS1, hits give low values 0.998 | S. cerevisiae deletion strains, locus YNL067W, strain RPL9B, hits give low values 1.01 | S. cerevisiae deletion strains, locus YNL071W, strain lat1, hits give low values 1.02 | S. cerevisiae deletion strains, locus YNL128W, strain TEP1, hits give low values 1.02 | S. cerevisiae deletion strains, locus YNL153C, strain GIM3, hits give low values 1.01 | S. cerevisiae deletion strains, locus YNL183C, strain NPR1, hits give low values 0.999 | S. cerevisiae deletion strains, locus YNL209W, strain ssb2, hits give low values 1.01 | S. cerevisiae deletion strains, locus YNL233W, strain BNI4, hits give low values 1.01 | S. cerevisiae deletion strains, locus YNL248C, strain rpa49, hits give low values 1.02 | S. cerevisiae deletion strains, locus YNL250W, strain rad50, hits give low values 1 | S. cerevisiae deletion strains, locus YNL271C, strain bni1, hits give low values 1.01 | S. cerevisiae deletion strains, locus YNL298W, strain CLA4, hits give low values 1.01 | S. cerevisiae deletion strains, locus YNL307C, strain MCK1, hits give low values 1.02 | S. cerevisiae deletion strains, locus YNL322C, strain KRE1 (second series), hits give low values 1.01 | S. cerevisiae deletion strains, locus YNL322C, strain KRE1, hits give low values 1.01 | S. cerevisiae deletion strains, locus YNR049C, strain mso1, hits give low values 1.01 | S. cerevisiae deletion strains, locus YNR052C, strain pop2, hits give low values 1.02 | S. cerevisiae deletion strains, locus YOL006C, strain TOP1, hits give low values 1.01 | S. cerevisiae deletion strains, locus YOL012C, strain htz1 0.93 | S. cerevisiae deletion strains, locus YOL147C, strain pex11, hits give low values 1.01 | S. cerevisiae deletion strains, locus YOR001W, strain rrp6, hits give low values 1.03 | S. cerevisiae deletion strains, locus YOR061W, strain CKA2, hits give low values 1.01 | S. cerevisiae deletion strains, locus YOR069W, strain VPS5, hits give low values 1.01 | S. cerevisiae deletion strains, locus YOR070C, strain gyp1, hits give low values 1.02 | S. cerevisiae deletion strains, locus YOR080W, strain dia2, hits give low values 1 | S. cerevisiae deletion strains, locus YOR083W, strain WHI5, hits give low values 1.02 | S. cerevisiae deletion strains, locus YOR106W, strain vam3, hits give low values 0.994 | S. cerevisiae deletion strains, locus YOR136W, strain idh2, hits give low values 1.01 | S. cerevisiae deletion strains, locus YOR144C, strain elg1, hits give low values 1.01 | S. cerevisiae deletion strains, locus YOR184W, strain ser1, hits give low values 1.03 | S. cerevisiae deletion strains, locus YOR231W, strain MKK1, hits give low values 1.06 | S. cerevisiae deletion strains, locus YOR265W, strain rbl2, hits give low values 1.03 | S. cerevisiae deletion strains, locus YOR270C, strain vph1, hits give low values 1.06 | S. cerevisiae deletion strains, locus YOR290C, strain snf2, hits give low values 1.04 | S. cerevisiae deletion strains, locus YOR316C, strain cot1, hits give low values 1.01 | S. cerevisiae deletion strains, locus YPL051W, strain arl3, hits give low values 1 | S. cerevisiae deletion strains, locus YPL055C, strain LGE1, hits give low values 1.01 | S. cerevisiae deletion strains, locus YPL078C, strain atp4, hits give low values 1.02 | S. cerevisiae deletion strains, locus YPL106C, strain sse1, hits give low values 1.03 | S. cerevisiae deletion strains, locus YPL240C, strain hsp82, hits give low values 1.01 | S. cerevisiae deletion strains, locus YPL241C, strain CIN2, hits give low values 1.01 | S. cerevisiae deletion strains, locus YPL256C, strain CLN2, hits give low values 1.05 | S. cerevisiae deletion strains, locus YPR119W, strain clb2, hits give low values 1.01 | S. cerevisiae deletion strains, locus YPR141C, strain kar3, hits give low values 1.01 | S. cerevisiae deletion strains, locus YPR163C, strain tif3, hits give low values 1.01 | S. cerevisiae deletion strains, locus YPR167C, strain met16, hits give low values 1.02 | S. cerevisiae deletion strains, strain wtn01, hits give low values 1.01 | S. cerevisiae strains, strain wild type, hits give low values 1.01
